Compound activity as filed in PubChem BioAssay.
A selection: hits, their analogues and other compounds. The true share with any hit is near 4.2%.
S1P4 agonist: activates the human S1P4 receptor. 220,000 compounds, 0.35% hits. O95977. S1P4-expressing cell line, agonist reporter assay. activation, % at 4.98 µM. AID 1509; in the data active = activation above about 11%;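 also: 0% = DMSO vehicle and 100% = reference agonist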
Target sequence (O95977 whole entry, looked up): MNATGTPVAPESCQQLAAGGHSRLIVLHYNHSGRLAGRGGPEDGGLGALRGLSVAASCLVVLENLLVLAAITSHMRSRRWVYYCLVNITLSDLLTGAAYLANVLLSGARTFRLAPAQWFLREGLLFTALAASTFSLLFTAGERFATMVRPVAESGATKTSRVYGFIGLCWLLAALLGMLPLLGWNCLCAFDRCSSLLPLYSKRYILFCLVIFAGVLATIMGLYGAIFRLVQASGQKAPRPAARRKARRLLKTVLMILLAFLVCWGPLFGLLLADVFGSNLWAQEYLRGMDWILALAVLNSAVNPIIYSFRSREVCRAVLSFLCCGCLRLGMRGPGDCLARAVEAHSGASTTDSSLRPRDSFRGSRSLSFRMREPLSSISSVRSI
Hsp70 activator: transcriptional activators of Hsp70; HeLa Hsp70 promoter luciferase reporter, luminescence; scaled: vehicle 0, proteasome-inhibitor control 100%; 200,000 compounds, 0.04% hits; AID 1203; activation, % at 10 µM;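 active = activation above the mean across all tested compounds plus 3 SD, cutoff set per campaign, cut at about 5.5% in these data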;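 also: 100% = MG132 at 30 µM as the positive control and 0% = DMSO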
S1P4 antagonist: antagonists of human S1P4 receptor; S1P4-expressing cells, antagonist mode, reporter read-out; 220,000 compounds, 0.26% hits; inhibition, % at 4.98 µM; O95977; AID 1510; in the data active = inhibition above about 29%;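 also: 0% = wells stimulated with agonist and 100% = vehicle wells without agonist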
CHOP inhibitor: blocks CHOP induction under ER stress; inhibition, % at 10 µM; 220,000 compounds, 3.8% hits; CHO-K1 CHOP-promoter luciferase, tunicamycin-induced, 15-18 h;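 active = compounds that reduced the stress-induced luciferase reporter signal by more than about 70% of percent inhibition, limit read from the data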;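 also: 0% = tunicamycin plus vehicle and 100% = wells without tunicamycin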
* marks the source's active call; other numbers are inactive results.

For Cc1cc(OCCOc2cccc3cccnc23)cc(C)c1Cl the results were S1P4 agonist 3, Hsp70 activator 0, S1P4 antagonist -10 and CHOP inhibitor 75*.
S=C(NCc1ccncc1)Nc1cccc(Cl)c1 was read as S1P4 agonist 0, Hsp70 activator 0, S1P4 antagonist -11 and CHOP inhibitor 15.
Cc1cc(NC(=O)c2ccc(Cl)cc2)c(C(C)C)cc1O was read as S1P4 agonist -1, Hsp70 activator 0, S1P4 antagonist 47* and CHOP inhibitor -18.
Screening Cc1nc2c(C(=O)NCc3cccs3)cnn2c(C)c1Cc1ccccc1 returned S1P4 agonist -1, Hsp70 activator 0, S1P4 antagonist 2 and CHOP inhibitor 43.
For O=C1/C(=C\c2cccs2)Sc2ccc3ccccc3c21 the results were S1P4 agonist -1, Hsp70 activator 0, S1P4 antagonist -25 and CHOP inhibitor -7.
For O=[N+]([O-])c1ccc(-c2ccc(/C=N/Nc3nc(N4CCCC4)nc(N4CCCC4)n3)o2)cc1 the results were S1P4 agonist 3, Hsp70 activator 0, S1P4 antagonist -5 and CHOP inhibitor 40.
`COc1ccc(-c2ccc(-c3noc(-c4ccco4)n3)c(OC)n2)cc1` gave S1P4 agonist 0, Hsp70 activator 0, S1P4 antagonist -12 and CHOP inhibitor 72*.
Screening Cc1ccc(C(=O)N2CC(C(=O)O)C2)cc1 returned S1P4 agonist -1, Hsp70 activator 0, S1P4 antagonist -4 and CHOP inhibitor -7.
`COc1ccc(/C=C/c2nc(N)nc(-c3ccccc3O)n2)cc1` gave S1P4 agonist 5, Hsp70 activator 0, S1P4 antagonist -8 and CHOP inhibitor 78*.
Cc1cccc(C)c1NC(=O)COn1nnc2ccc(C(F)(F)F)cc21 was read as S1P4 agonist 0, Hsp70 activator 0, S1P4 antagonist 10 and CHOP inhibitor 18.
COc1ccc(-c2ccn(-c3cccc(F)n3)n2)cc1 was read as S1P4 agonist 1, Hsp70 activator 0, S1P4 antagonist -9 and CHOP inhibitor 0.
CCOC(=O)Cn1c(CN(C)Cc2ccccc2)nc2c1c(=O)n(C)c(=O)n2C was read as S1P4 agonist 2, Hsp70 activator 0 and S1P4 antagonist -15.
Screening CCOC(=O)c1c(C)nc2c(c1-c1cc(OC)ccc1OC)C(=O)c1ccccc1-2 returned S1P4 agonist -1, Hsp70 activator 0, S1P4 antagonist -5 and CHOP inhibitor -26.
`O=C(N/N=C1\CCS(=O)(=O)c2ccc(F)cc21)c1ccc(O)cc1` gave S1P4 agonist 0, S1P4 antagonist -13 and CHOP inhibitor -2.
`CCOc1ccc(-c2cc(CCCC(=O)NCc3ccco3)no2)cc1` gave S1P4 agonist -2, Hsp70 activator 0, S1P4 antagonist 3 and CHOP inhibitor 84*.
O=C(Nc1cccc(Cl)c1)Nc1nnc(CC2=CCCCC2)s1 was read as S1P4 agonist -3, Hsp70 activator 0, S1P4 antagonist -2 and CHOP inhibitor 93*.
For CCCCOC(=O)NC1(C)CCS(=O)(=O)C1 (stereo unspecified) the results were S1P4 agonist 4, Hsp70 activator 0, S1P4 antagonist -33 and CHOP inhibitor 16.
For COc1ccc(Cl)cc1S(=O)(=O)N1CCN(Cc2ccc3c(c2)OCO3)CC1 the results were S1P4 agonist -1, Hsp70 activator 0, S1P4 antagonist 2 and CHOP inhibitor 73*.
For O=C(c1ccc(COc2ccccc2Cl)o1)N1N=C(C(F)F)CC1(O)C(F)F (stereo unspecified) the results were S1P4 agonist 0, Hsp70 activator 0, S1P4 antagonist -16 and CHOP inhibitor 75*.
Screening COc1ccc(-c2cc(CCCC(=O)N3CCN(c4ccc(OC)cc4)CC3)no2)cc1 returned S1P4 agonist 1, Hsp70 activator 0, S1P4 antagonist 0 and CHOP inhibitor 95*.
For Nc1ccn([C@@H]2O[C@H](CO)[C@@H](O)[C@@H]2O)c(=O)n1 the results were S1P4 agonist 12*, Hsp70 activator 0, S1P4 antagonist 14 and CHOP inhibitor 35.
For COc1cccc(CN2CCN(c3cccc(C(F)(F)F)c3)CC2)c1OC the results were S1P4 agonist 1, Hsp70 activator 0, S1P4 antagonist 3 and CHOP inhibitor 71*.
CC(C)(C)OC(=O)CNC(=O)c1[nH]cnc1C(=O)N[C@@H](Cc1ccccc1)C(=O)OC(C)(C)C was read as CHOP inhibitor 90*.
`COc1ccc(NC(=O)c2nc[nH]c2C(=O)N[C@@H](CC(C)C)C(=O)OC(C)(C)C)cc1` gave CHOP inhibitor 76*.
CC(C)N(C(=O)Cn1cc(SCC(N)=O)c2ccccc21)C(C)C was read as S1P4 agonist 2, Hsp70 activator 0, S1P4 antagonist -3 and CHOP inhibitor 12.
Cc1cc(C(=O)NC(C)c2ccncc2)cs1 (stereo unspecified) was read as S1P4 agonist -1, Hsp70 activator 0, S1P4 antagonist -3 and CHOP inhibitor 29.
For C/C(=N\Nc1ccc(F)cc1F)c1ccc(Br)s1 the results were S1P4 agonist 0, Hsp70 activator 0, S1P4 antagonist -17 and CHOP inhibitor 71*.
Screening O=C(O)c1ccccc1-c1nc2cc(Cl)ccc2c(=O)n1O returned S1P4 agonist 2, Hsp70 activator 0, S1P4 antagonist -16 and CHOP inhibitor 8.
`CCOC(=O)c1ccccc1OC(=O)CS(=O)c1ccccc1[N+](=O)[O-]` (stereo unspecified) gave S1P4 agonist 0, Hsp70 activator 0, S1P4 antagonist 11 and CHOP inhibitor 9.
For NC(=O)c1ccccc1N/C=C1\CCCCC1=O the results were S1P4 agonist 0, Hsp70 activator 0, S1P4 antagonist -8 and CHOP inhibitor 5.
CCCCN(CC)S(=O)(=O)c1ccc(C(=O)N(CCCN(C)C)c2nc3cc(C)cc(C)c3s2)cc1 was read as S1P4 agonist -2, Hsp70 activator 0, S1P4 antagonist -16 and CHOP inhibitor 87*.
For CCn1c(SCC(=O)Nc2cc(C)on2)nc2sc3c(c2c1=O)CCCC3 the results were S1P4 agonist 0, Hsp70 activator 0, S1P4 antagonist -6 and CHOP inhibitor 107*.
`COc1ccc(NC(=O)CNCCC2=CCCCC2)cc1` gave S1P4 agonist -1, Hsp70 activator 0, S1P4 antagonist 9 and CHOP inhibitor 30.
Screening O=C1Nc2ccccc2Oc2cc([N+](=O)[O-])ccc21 returned S1P4 agonist 1, Hsp70 activator 0, S1P4 antagonist -17 and CHOP inhibitor 74*.
`CCOC(=O)C1CCN(c2c(NCc3ccc(N(C)C)cc3)c(=O)c2=O)CC1` gave S1P4 agonist -2, S1P4 antagonist -2 and CHOP inhibitor -18.
